Test results: PubChem BioAssay (NCI)
Compounds without any hit were thinned out: in the full panel of roughly 79,000, 15% have a hit. Activity calls are given as the source filed them. Cut-off read from the data, not from the text of the source: active = growth inhibition above about 70%; inactive = the rest.

Experiments:
[1] = NCI Yeast Anticancer Drug Screen. Data for the rad50 strain (AID 155);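 note: 0% = growth of vehicle-only cultures of the same strain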; conditions: S. cerevisiae rad50 strain growth inhibition, active compounds read high
Outline: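 A DNA repair-deficient yeast mutant serves as the test organism; compound-induced growth inhibition is calculated against vehicle-treated cells.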

[2] = NCI Yeast Anticancer Drug Screen. Data for the mec2-1 strain (AID 157); conditions: S. cerevisiae mec2-1 strain, active compounds read high
Outline: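 Readout is yeast growth inhibition, normalised to vehicle-treated controls, in the mec2-1 strain exposed to compound.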

[3] = NCI Yeast Anticancer Drug Screen. Data for the sgs1 mgt1 strain (AID 161);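 note: 0% = growth of cultures given vehicle only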; conditions: S. cerevisiae sgs1 mgt1 strain, active compounds read high
Outline: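 Growth of a repair-deficient yeast mutant was monitored after compound treatment and expressed as inhibition relative to vehicle-treated cultures.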

[4] = NCI Yeast Anticancer Drug Screen. Data for the cln2 rad14 strain (AID 165);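 note: 0% = growth equal to vehicle treated cultures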; conditions: S. cerevisiae cln2 rad14 strain, active compounds read high
Outline: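 Relative to vehicle controls, growth inhibition of compound-treated cln2 rad14 yeast was recorded.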

[5] = NCI Yeast Anticancer Drug Screen. Data for the bub3 strain (AID 167); conditions: S. cerevisiae bub3 mutant strain, active compounds read high
Outline: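 Inhibition values come from growth of compound-treated mutant yeast normalised to vehicle-treated controls.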

[6] = NCI Yeast Anticancer Drug Screen. Data for the mlh1 rad18 strain (AID 175); conditions: S. cerevisiae mlh1 rad18 strain growth inhibition, active compounds read high
Outline: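 Test agents were incubated with a yeast strain of defined genotype (DNA damage repair defect). Inhibition of growth was derived by comparison with vehicle-exposed cultures.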

[7] = at 5.0 µM (retest, dose inferred, filed as 0.5)
[8] = at 50.0 µM (retest, dose inferred, filed as 5.0)

Measured: growth inhibition

CC(=O)[O][Pb]([CH3])([CH3])[CH3]
inactive: [1]; at 50.0 µM -28% | [2]; at 50.0 µM -35.9% | [3]; at 50.0 µM -12.4% | [4]; at 50.0 µM 6.7% | [5]; at 50.0 µM -55.5% | [6]; at 50.0 µM -20.8%

COc1ccc(N=NC(=O)NC(CC(C)C)C(=O)NCC(=O)O)cc1 (stereo not given)
inactive: [1]; at 50.0 µM -0.8% | [2]; at 50.0 µM 2.45% | [3]; at 50.0 µM 10.4% | [4]; at 50.0 µM 28.8% | [5]; at 50.0 µM 5.35%

CCOP(=O)(OCC)/C(C#N)=C/c1cn(C)cn1
inactive: [1]; at 50.0 µM -3.35% | [2]; at 50.0 µM 1.95% | [3]; at 50.0 µM -5.95% | [4]; at 50.0 µM -16.1% | [5]; at 50.0 µM -4.65% | [6]; at 50.0 µM -21.8%

CCOC(=O)C(CC(C)C)NC(=O)C(N)Cc1ccc(N(CCCl)CCCl)cc1 (stereo not given)
inactive: [1]; at 50.0 µM -2.4% | [2]; at 50.0 µM -8.9% | [3]; at 50.0 µM -27.1% | [4]; at 50.0 µM -17.6% | [5]; at 50.0 µM -30.1%

[Cl][Sn]([c]1ccccc1)([c]1ccccc1)[c]1ccccc1
active: [1]; [7] 99% | [1]; [8] 98% | [2]; [7] 99% | [2]; [8] 99% | [3]; [7] 100% | [3]; [8] 99% | [4]; [7] 99% | [4]; [8] 99% | [5]; [7] 100% | [5]; [8] 99% | [6]; [7] 99% | [6]; [8] 98%

COc1cc(C(CC(C)=O)c2cc3c(cc2OC(C)=O)OCO3)cc(OC)c1OC (stereo not given) (tested in a mixture with another compound)
inactive: [1]; at 50.0 µM 5.1% | [2]; at 50.0 µM 8.6% | [3]; at 50.0 µM 17.2% | [4]; at 50.0 µM 2.45% | [5]; at 50.0 µM 5.15% | [6]; at 50.0 µM 23.8%

O=C1C2C(C(=O)N1c1ccc(Cl)c(Cl)c1)C1(Cl)C(Cl)=C(Cl)C2(Cl)C1(Cl)Cl (stereo not given)
active: [1]; at 50.0 µM 91.8% | [2]; at 50.0 µM 95.2% | [3]; at 50.0 µM 96.1% | [4]; at 50.0 µM 86.5% | [5]; at 50.0 µM 94.1% | [6]; at 50.0 µM 95.7%

C/C(=N\N=C(\[Se])N(C)C)c1ccccn1
active: [1]; at 50.0 µM 86.9% | [2]; at 50.0 µM 89.9% | [3]; at 50.0 µM 89.7% | [4]; at 50.0 µM 89.3% | [5]; at 50.0 µM 87.1%

CCCCCCNC(=O)CCl
inactive: [1]; at 50.0 µM 6.5% | [2]; at 50.0 µM -9.85% | [3]; at 50.0 µM 15.3% | [4]; at 50.0 µM -14.6% | [5]; at 50.0 µM 7.45%

C1CC[N-]CC1.C1CC[N-]CC1.N#C[S-].N#C[S-].[Cd]
active: [1]; [8] 86% | [3]; [8] 81% | [5]; [8] 73%
inactive: [1]; [7] 33% | [2]; [7] 18% | [2]; [8] 69% | [3]; [7] 15% | [4]; [7] 11% | [4]; [8] 57% | [5]; [7] 10% | [6]; [7] -4% | [6]; [8] 66%

CC1CCN(C(CC(=O)c2ccccc2)C(=O)c2ccccc2)CC1 (stereo not given)
active: [1]; [8] 99% | [2]; [8] 100% | [3]; [8] 99% | [4]; [8] 99% | [5]; [8] 100% | [6]; [8] 98%
inactive: [1]; [7] 20% | [2]; [7] 7% | [3]; [7] 21% | [4]; [7] 9% | [5]; [7] 13% | [6]; [7] -2%

CCCC1CC[N-]CC1.CCCC1CC[N-]CC1.N#C[S-].N#C[S-].[Cd]
active: [1]; [8] 86% | [3]; [8] 76%
inactive: [1]; [7] 31% | [2]; [7] 10% | [2]; [8] 59% | [3]; [7] 10% | [4]; [7] 9% | [4]; [8] 65% | [5]; [7] 8% | [5]; [8] 56% | [6]; [7] -14% | [6]; [8] 46%

CC[C@@]1(O)C(=O)OCc2c1cc1n(c2=O)Cc2c-1nc1ccccc1c2Cl
active: [1]; at 50.0 µM 94.9% | [2]; at 50.0 µM 92% | [4]; at 50.0 µM 81.8%
inactive: [3]; at 50.0 µM 63.8% | [5]; at 50.0 µM -6.7% | [6]; at 50.0 µM 46.3%

CCC1(OC(=O)CNC)C(=O)OCc2c1cc1n(c2=O)Cc2cc3ccccc3nc2-1 (stereo not given)
active: [1]; at 50.0 µM 78.7% | [2]; at 50.0 µM 83.7% | [3]; at 50.0 µM 76.3% | [5]; at 50.0 µM 72%
inactive: [4]; at 50.0 µM 60.2%

Cc1cc(N(CCCl)CCCl)ccc1C=N/C(C#N)=C(\N)C#N
inactive: [1]; at 50.0 µM 2.05% | [2]; at 50.0 µM -9.05% | [3]; at 50.0 µM -4.8% | [4]; at 50.0 µM -8.6% | [5]; at 50.0 µM -1.9%

O=[As](O)(O)c1cc(F)ccc1F
inactive: [1]; at 50.0 µM -5.75% | [2]; at 50.0 µM -4.3% | [3]; at 50.0 µM -11.4% | [4]; at 50.0 µM -15.3% | [5]; at 50.0 µM -8% | [6]; at 50.0 µM -8.3%

COc1cc(Cl)c(OP(=O)(OC)OC)cc1Cl
inactive: [1]; at 50.0 µM -3.8% | [2]; at 50.0 µM 9.4% | [3]; at 50.0 µM 12.3% | [4]; at 50.0 µM -1.9% | [5]; at 50.0 µM -1.05% | [6]; at 50.0 µM 5.75%
